What all share (test): NCI-60 one-dose screen, 48 h (100 = growth as untreated, 0 = no growth, -100 = all killed)
Settings in all cases: 10 µM unless noted

For assay [1], the system named is HCT-15 colon.
Assay [2] deals with HT29 colon.
In assay [3] the test system is SNB-75 CNS.
In assay [4] the test system is SNB-19 CNS.
The test system of assay [5] is U251 CNS.
The test system of assay [6] is SK-MEL-5 melanoma.
Assay [7] relates to UACC-62 melanoma.
The test system of assay [8] is LOX IMVI melanoma.
In assay [9] the test system is SK-MEL-28 melanoma.
For assay [10], the system named is PC-3 prostate.

SMILES strings stand for the structures. Compounds without any hit were thinned out: in the full panel of roughly 83,000, 20% have a hit.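 Percent growth is the endpoint: 0 to 100 indicates growth inhibition (40 means 60% inhibition), 0 means no net growth, and negative values indicate cell death.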 Unmarked numbers belong to inactive results. Activity calls are given as the source filed them. How the source made its calls: active means growth percent below 10; inactive means the rest.

Data on 15 compounds can be found in PubChem BioAssay (NCI).

Take `O=C1CSC(c2ccccc2O)N1c1nnc(Cn2ccnc2)o1` (stereo not given): the growth was 28.8% in [1]; 86.2% in [2]; 74.9% in assay [3]; 86.3% in [4]; 66.6% in assay [5]; 55.1% in assay [6]. Further, the growth in assay [7] was 77.4%; in [8], 56%; in assay [9], 74.8%.
With `CCOC(=O)Nc1cc(-c2ccc(C)c(NS(C)(=O)=O)c2)nn2c(C)nnc12`, the growth was 9.95% (active) in [1]; 9.76% (active) in assay [2]; 1.74% (active) in assay [3]; 39.1% in assay [4]; 23.8% in assay [10]; -57.2% (active) in [6]. Besides, the growth in assay [7] is 12.9%; in [8], -22.7% (active); in [9], 14.3%.
`C=CCNC(=O)/C(=C/c1cccc([N+](=O)[O-])c1)NC(=O)c1ccccc1`: the growth is 87.5% in assay [1]; 113% in [2]; 87.5% in assay [3]; 91.2% in [4]; 96.8% in assay [5]; 94.7% in [10]. The growth was 95.3% in assay [7], 93.4% in assay [8] and 119% in [9].
Take `CN1CCN(CCCOc2ccc3ncnc(Nc4ccc(OCc5cccc(F)c5)c(Cl)c4)c3c2)CC1`: the growth was -50.8% (active) in [1]; -49.5% (active) in [2]; 65.1% in [3]; 3.46% (active) in assay [4]; -18.9% (active) in assay [10]; -98.2% (active) in [6]. The growth in assay [7] is -57.8% (active); in assay [8], -92.9% (active); in [9], -86.6% (active).
Regarding `COc1cc(/C=N/NC(=O)c2ccc(C(F)(F)F)nc2Nc2cc(Cl)ccc2C)cc(OC)c1OC`, the growth in [1] was 104%; in [2], 127%; in [3] it was 96%; in [4], 75.4%; in assay [10], 66.8%; in [6], 102%. The growth in assay [7] is 85%; in [8] it was 102%; in assay [9], 99.5%.
Consider `COc1ccc(OC)c2c1CCC1(C2)NC(=O)NC1=O` (stereo not given), for which the growth was 93.6% in assay [1]; 104% in [2]; 86.2% in [3]; 98.8% in assay [4]; 94.8% in assay [10]; 101% in [6]. The growth in [7] was 103%; in assay [8], 100%; in [9], 106%.
Take `O=[N+]([O-])c1ccc2[nH]cc(-c3c4ccccc4cc4[nH]c5ccc([N+](=O)[O-])cc5c34)c2c1`: the growth in assay [1] is 19.9%; in assay [2], 13.4%; in assay [3] it was 16.6%; in assay [4], 47.6%; in [10] it was 17.2%; in assay [6], 23.2%. The growth is 28.6% in [7], 21.3% in assay [8] and 28.1% in assay [9].
With `Cc1ccc(N/N=C(/C(=O)c2ccc(Cl)cc2)c2nc(C)cc(=O)[nH]2)cc1`, the growth in assay [1] is 111%; in assay [2] it was 111%; in assay [3], 116%; in assay [4], 104%; in [10] it was 95%; in assay [6], 82.5%. The values for the growth in assay [7], in assay [8] and in [9] were 90.8%, 92.6% and 118%, respectively.
For `O=C(c1ccc(Cl)cc1)c1ccc(Cl)cc1`, the growth is 113% in assay [1]; 102% in assay [2]; 112% in [3]; 109% in [4]; 110% in assay [10]; 96.4% in assay [6]. Besides, the values for the growth in assay [7], in assay [8] and in [9] were 103%, 103% and 106%, respectively.
Take `O=C(CSc1ncc(-c2ccccc2)n1-c1ccccc1)Nc1ccc(-c2nc3ccccc3s2)cc1`: the growth in assay [1] is 69%; in [2], 38.1%; in [3], 103%; in assay [4], 90.4%; in assay [10], 80%; in [6], 75.7%. Further, the growth in assay [7] is 87.3%; in [8], 63.5%; in [9], 80%.
Regarding `COc1cccc(/C=C2\Cc3ccccc3C2=O)c1`, the growth in assay [1] is 100%; in [2], 100%; in [3], 104%; in assay [4] it was 94.2%; in [10], 87.5%; in assay [6] it was 100%. The growth in assay [7] is 98.9%; in [8] it was 99.5%; in assay [9], 113%.
Turning to `Cc1[nH]c(=O)[nH]c(=O)c1CCSSCCc1c(C)[nH]c(=O)[nH]c1=O`, the growth in assay [1] was 113%; in [2], 99.2%; in assay [3] it was 97.1%; in [4], 105%; in assay [10], 99.6%; in assay [6], 103%. Also, the results for the growth in [7], in assay [8] and in assay [9] were 104%, 97.8% and 114%, respectively.
In the case of `CCCCNCCCN(CCCC)CCCNCCCC`, the growth is 93.2% in assay [1]; 105% in [2]; 110% in assay [3]; 98.2% in [4]; 90.4% in [10]; 97.3% in [6]. Further, the growth is 96.5% in assay [7], 104% in [8] and 99.6% in assay [9].
As for `COc1ccc(CNC(=O)c2c(C)n([O-])c3cc(F)c(F)cc3[n+]2=O)cc1`, the growth is 36.8% in assay [1]; 93% in assay [2]; 93% in [3]; 93.9% in [4]; 94% in assay [10]; 97.5% in [6]. The growth in [7] was 87.7%; in assay [8], 57.1%; in assay [9], 93.7%.
For `Nc1ccccc1-c1ccn[nH]1`, the growth was 85.2% in [1]; 106% in [2]; 61.9% in assay [3]; 97.4% in assay [4]; 79.1% in assay [10]; 96.6% in assay [6]. Further, the growth in assay [7] was 48.4%; in assay [8], 68.6%; in assay [9], 110%.
